This note sets out measurements from PubChem BioAssay AID504332 (National Center for Advancing Translational Sciences (NCATS), 2011).

About 31,000 (8.9%) of roughly 350,000 compounds were called active. About 15% were inconclusive and are not listed. The sample as a whole holds a higher share of actives than the screen did. Values without a mark were called inactive. Calls come from the whole dose curve; as a rule, active = well fitted inhibition curve with a large enough effect; inconclusive = small, poorly fitted or top-dose-only effect; inactive = no such curve, though single readings can be large or run the other way.
% is set by controls: 0 for no effect and ±100 for the full control effect; potency is the fitted concentration of half-maximal effect.

Sequence of Histone-lysine N-methyltransferase EHMT2 (Homo sapiens) (Q96KQ7 913-1193 limits assumed): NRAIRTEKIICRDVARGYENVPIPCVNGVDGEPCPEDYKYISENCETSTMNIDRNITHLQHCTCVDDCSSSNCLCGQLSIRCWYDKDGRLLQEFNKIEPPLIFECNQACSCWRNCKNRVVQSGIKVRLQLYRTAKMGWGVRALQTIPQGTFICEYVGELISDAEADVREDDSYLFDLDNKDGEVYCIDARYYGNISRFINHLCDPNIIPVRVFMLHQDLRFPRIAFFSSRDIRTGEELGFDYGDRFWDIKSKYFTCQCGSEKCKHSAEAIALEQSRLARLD

The assay deals with Histone-lysine N-methyltransferase EHMT2 (Homo sapiens) (UniProt Q96KQ7). As to the kind of experiment: qHTS Assay for Inhibitors of Histone Lysine Methyltransferase G9a. Note: nearly all actives have a fitted effect of over 75% in size. The conditions noted are these: G9a H3K9 monomethylation, AlphaScreen, 2 h; series mostly up to 59 µM; activity, negative = inhibition: at the top concentration. An outline of the steps:
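Quantitative HTS format: methyltransferase activity on a biotin-tagged H3K9 peptide is measured by AlphaScreen, using a rabbit anti-monomethyl-H3K9 antibody with streptavidin donor and anti-IgG acceptor beads. Final levels are 20 nM enzyme, 500 nM peptide, 20 uM SAM; 2 h RT.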
For `CC(=O)c1c(C)[nH]c(C(=O)OCC(=O)Nc2cc(S(=O)(=O)N3CCCCC3)ccc2C)c1C`, the “activity, negative = inhibition” value is -1.48%.

In the case of `CC(C)c1ccc(C(=O)NCCCc2ccccc2)cc1`, the “activity, negative = inhibition” value was 68.5%. On to `CCN(CC)S(=O)(=O)c1ccc(N2CCOCC2)c(NC(=O)c2ccc(=O)n(C)n2)c1`, for which the “activity, negative = inhibition” value is -4.25% [at 12.7 µM]. For `CNS(=O)(=O)c1ccc(C(=O)NCC(=O)NCCc2ccc3c(c2)OCCO3)cc1`, the “activity, negative = inhibition” value is -2.43% [at 12.7 µM]. `FC(F)(F)c1ccc(-n2cn[nH]c2=S)cc1`: the Potency was 8.91 µM (active).

For the molecule `CC1CCCN(C(=O)c2cc(-c3ccco3)nc3ccccc23)C1` (stereo not drawn), the activity, negative = inhibition is -9.53% [at 2.33 µM]. Still for that read-out and setting: for `CCc1cccc(-n2nnc(-c3nsc(NC(=O)c4ccc(C)cc4)n3)c2C)c1` the value was -0.566%; for `COc1ccc(-c2nc3nc(C)cc(C)n3c2Nc2c(C)cccc2C)cc1`, -32.3%. As to `COc1ccc(NC(=O)CCCN2C(=O)C(c3ccccc3)Oc3cccnc32)cc1` (stereo not drawn), the “activity, negative = inhibition” value was -1.84%. Same read-out and setting: the result for `COc1cc(OC)c(C(=O)NC2CCCCCC2)cc1OC` reads 13.1% [at 12.7 µM]. As to `CCC(=O)N1CCc2cc(Br)cc(S(=O)(=O)CCC(=O)NCCc3ccc(OC)c(OC)c3)c21`, the “activity, negative = inhibition” value was 8.33%. As for `CCOC(=O)[C@H]1[C@H]2COc3ccc(Cl)cc3[C@@H]2N2C(=O)c3cc(C)ccc3NC(=O)[C@@]12C`, the “activity, negative = inhibition” value is 28% [at 2.33 µM]. For `Cc1cc(C)cc(NC(=S)NCCCN2CCOCC2)c1`, the “activity, negative = inhibition” value was 18%.

Take `CC(=O)N1CCCc2ccc(NS(=O)(=O)c3ccc(F)cc3F)cc21`: the activity, negative = inhibition was -4.23% [at 12.7 µM]. The same measure, in the same setting: for `N#Cc1c(-c2ccccc2)c(-c2ccccc2)n[nH]c1=O` the value was 1.71% [at 102 µM]. On the same count and under the same terms, for `COc1cc(C(C)=O)ccc1OC(C)C(=O)Nc1ccc(S(=O)(=O)N2CCCC2)cc1` (stereo not drawn) the value was 9.79% [at 12.7 µM]; for `COc1ccccc1CN1CCC(CNC(=O)c2cnn(-c3cccc(Cl)c3)c2C2CCN(C(=O)OC(C)(C)C)CC2)CC1`, -23.9%. As for `COc1ccc(C(=O)/C=C/c2ccc(OC3CSC3)cc2)cc1`, the “activity, negative = inhibition” value is -9.35%. For the molecule `CCc1ccccc1NC(=O)c1ccc(F)c(S(=O)(=O)NC2CCCCCC2)c1`, the “activity, negative = inhibition” value was -9.97%. Take `O=C(N/N=C/C=C/c1ccco1)c1cccs1`: the Potency is 12.6 µM (active).

Turning to `COc1ccc(C)cc1NC(=O)CSc1ccc(Cl)cc1`, the “activity, negative = inhibition” value is 68%.

On to `COc1ccc(CNC(=O)c2ccc(NC(=O)N3CC4CCCN4c4ccccc43)cc2)cc1` (stereo not drawn), for which the Potency is 7.08 µM (active).

`COc1ccccc1C(=O)NC(=S)Nc1ccccc1N1CCCCC1`: the activity, negative = inhibition is 5.98% [at 102 µM]. Take `CN(C1CCS(=O)(=O)C1)S(=O)(=O)c1ccc2ccccc2c1` (stereo not drawn): the “activity, negative = inhibition” value was 5.42% [at 102 µM]. Consider `O=C(C1CCCN(S(=O)(=O)c2ccc([N+](=O)[O-])cc2)C1)N1CCCCC1` (stereo not drawn), for which the activity, negative = inhibition was 64.4% [at 102 µM]. Consider `CCc1cccc(C)c1Nc1c(-c2ccc(N(C)C)cc2)nc2ncccn12`, for which the Potency was 8.91 µM (active). Turning to `N#Cc1c(N)n(CCOC(=O)c2ccc(Cl)cc2)c2nc3ccccc3nc12`, the “activity, negative = inhibition” value was -6.78%. With `O=C(O)c1ccc(/C=N/NC(=O)c2ccc(Br)cc2)cc1`, the “activity, negative = inhibition” value is 13.6%. Still for that read-out and setting: the result for `CCn1c(Cc2ccc(OC)cc2)nnc1SCC(=O)Nc1ccc(N2CCOCC2)cc1` reads 6.79% [at 102 µM]. For the molecule `Cn1cnc([N+](=O)[O-])c1Sc1n[nH]c(N)n1`, the “activity, negative = inhibition” value is 0.592% [at 102 µM]. `CCCn1c2ccccc2c2cnn(CC(=O)N(CC)c3cc(C)ccc3C)c(=O)c21`: the “activity, negative = inhibition” value was -24%. `CCn1c(=O)c(=O)[nH]c2c(=O)oc3ccc(S(=O)(=O)Nc4ccc(OC)cc4)cc3c21`: the “activity, negative = inhibition” value is -14% [at 102 µM]. For the molecule `CCOC(=O)c1sc(NC(=O)CSc2ncccn2)c(C#N)c1C`, the “activity, negative = inhibition” value was -13.3% [at 12.7 µM].

In the case of `O=C(CNC(=O)C(c1ccccc1)c1ccccc1)N/N=C\c1ccc2c(c1)OCO2`, the “activity, negative = inhibition” value was 25.4%.

As to `Cc1ccccc1N1CC(C(=O)Nc2ccc(S(=O)(=O)N3CCCC3)cc2)CC1=O` (stereo not drawn), the “activity, negative = inhibition” value is 20.1% [at 2.33 µM]. For the molecule `COc1ccccc1-n1c(=S)[nH]c2c(sc(=S)n2-c2ccc(C)cc2C)c1=O`, the Potency was 7.94 µM (active). For `C(=N/N1CCN(c2ccccc2)CC1)/c1cccs1`, the Potency is 10 µM (active). For `O=C1C=C(c2cc(C(F)(F)F)cc(C(F)(F)F)c2)C[C@@H](c2ccc3c(c2)OCO3)C1`, the “activity, negative = inhibition” value is 10.2% [at 0.501 µM]. The same measure, in the same setting: the result for `O=C1NCCn2nc3ccccc3c21` reads 16.4% [at 2.33 µM]; that for `CCCCCN(C(=O)CCC(=O)OCCOc1ccc(OC)cc1)c1c(N)n(CCCC)c(=O)[nH]c1=O`, -22.8% [at 102 µM]. As to `O=c1o[nH]c(-c2ccccc2)c1N=Nc1c(F)cccc1Cl`, the Potency is 28.2 µM (active). On to `COc1ccc(CNC(=O)C2CC(c3ccc(C(F)(F)F)cc3)=NO2)cc1` (stereo not drawn), for which the “activity, negative = inhibition” value is 32.3%. As to `O=C(CSc1ccc(-c2ccco2)nn1)Nc1cccc(F)c1`, the Potency was 15.8 µM (active). `CCC(C)C(N=C1NS(=O)(=O)c2ccccc21)C(=O)N1CCC(C)CC1` (stereo not drawn): the Potency entry is “inactive”. As for `Cc1ccc(-n2c(SCC(=O)N3CCC(C(=O)O)CC3)nc3ccccc3c2=O)cc1C`, the “activity, negative = inhibition” value was -50.2% [at 102 µM]. Turning to `Cc1ccc(NN=Nc2nc3c([nH]2)c(=O)n(C)c(=O)n3C)cc1`, the Potency was 1.58 µM (active).

`CCOc1ccc(S(=O)(=O)N2CCN(C(=S)NCC3CCCO3)CC2)cc1` (stereo not drawn): the Potency entry was “inactive”.

As to `Cc1ccc2nc(/C(C#N)=C/c3ccc(-c4ccc(C(=O)OC(C)C)cc4)o3)[nH]c2c1`, the “activity, negative = inhibition” value is -5.43%. `CN(CC(=O)Nc1ccc(Cl)cc1)C(=O)CNC(=O)c1ccc2ccccc2c1`: the “activity, negative = inhibition” value was 86.3% [at 102 µM]. Regarding `O=C(C1COc2ccccc2O1)N(Cc1cccnc1)c1nc2c(F)cc(F)cc2s1` (stereo not drawn), the “activity, negative = inhibition” value was -4.58%.

For `C=CCn1c(COc2ccccc2C)nnc1SCC(=O)O`, the “activity, negative = inhibition” value is -44.1%.

In the case of `CCc1ccccc1NC(=O)CN(C)C(=O)COc1ccc(C)nc1[N+](=O)[O-]`, the “activity, negative = inhibition” value is 23%. For `CC(C)(O)c1ccccc1CC[C@H](SCC1(CC(=O)O)CC1)c1cccc(/C=C/c2ccc3ccc(Cl)cc3n2)c1`, the “activity, negative = inhibition” value is 1.82% [at 12.7 µM]. Consider `Nc1ccccc1Sc1ccc(C(F)(F)F)cc1[N+](=O)[O-]`, for which the Potency is 39.8 µM (active).

Consider `CN=c1scc(-c2cc(OC)ccc2OC)n1/N=C/c1c(C)[nH]c2ccccc12`, for which the Potency is 12.6 µM (active). On to `COc1ccc(OC)c(-n2cc3c(=O)n(C)c(=O)n(C)c3c2)c1`, for which the Potency was 50.1 µM (active). Regarding `Cc1noc(C)c1COc1ccccc1C(=O)N(C)CC(=O)Nc1cccc(F)c1`, the “activity, negative = inhibition” value is -4.12% [at 102 µM]. As to `COc1ccc2[nH]c(C(=O)N/N=C/c3cc(OC)c(OC)c(OC)c3)cc2c1`, the “activity, negative = inhibition” value is 10.8% [at 102 µM]. As for `COc1ccc([C@H]2CC(=O)C=C(c3ccc(CO)cc3)C2)cc1`, the activity, negative = inhibition was 11.2% [at 0.501 µM]. As for `CCN(CC)S(=O)(=O)c1ccc2c(c1)c(=O)c(C(=O)N1CCN(c3cccc(Cl)c3)CC1)cn2C`, the “activity, negative = inhibition” value was 2.37%.

For the molecule `COc1ccc(S(=O)(=O)Nc2ccccc2C(=O)N2CCCC2)cc1C`, the “activity, negative = inhibition” value was 8.92% [at 102 µM].

Consider `CCCCCC(=O)Nc1ccc(S(=O)(=O)Nc2ccc(Cl)nn2)cc1`, for which the “activity, negative = inhibition” value was 2.65%. For the molecule `O=C(O)CC/C(=C\c1cc2c(cc1Br)OCO2)c1nc2ccccc2s1`, the Potency was 35.5 µM (active).
